Drawing on PubChem BioAssay AID2806 (Sanford-Burnham Center for Chemical Genomics, 2010), this text covers inhibition for 102 compounds.

Structures are written as SMILES. Hit rate of the full screen: of about 330,000 compounds, about 660 (0.2%) were called active.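 Rule for the calls: active = inhibition of at least 40% at 10 µM in the primary screen; inactive = the rest.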 What follows is part of a selection rich in actives, with near analogues and random picks from the rest.

The subject of this test is intestinal alkaline phosphatase [Mus musculus]. In words: inhibitors of mouse IAP, primary screen, biochemical, luminescence, uHTS (AID 2806).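 Note: plate controls were DMSO with enzyme for no effect and no enzyme wells for full effect.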 The following applies: purified mouse IAP, CDP-Star luminescence, 30 min; at 10 µM; stronger effect = higher value.
As to `O=C(Nc1nnc(SCc2ccccc2Cl)s1)c1cccc([N+](=O)[O-])c1`, the inhibition was 22.8% (inactive). In the case of `CSCCC(NC(=O)c1cc([N+](=O)[O-])cc([N+](=O)[O-])c1)c1nc2ccccc2[nH]1` (configuration not stated) it was -2% (inactive); in that of `Cc1cccc(NC(=O)c2cc(S(=O)(=O)N3CCC4(CC3)OCCO4)ccc2F)c1`, 2.1% (inactive).

Consider `O=C(COc1cccc2ccccc12)Nc1cc(S(=O)(=O)N2CCOCC2)ccc1N1CCOCC1`, for which the inhibition is 4% (inactive). Consider `C=CCSc1nc(N)cc(=O)[nH]1`, for which the inhibition is 4.4% (inactive). In the case of `COc1cc(C2CC(=O)c3cnc(NC(C)=O)nc3C2)cc(OC)c1OC` (configuration not stated) it was 6.1% (inactive).

As to `CCOC(=O)/C(N=Nc1cc(C(=O)O)cc(C(=O)O)c1)=C(\O)CCl`, the inhibition is -0.2% (inactive). In the case of `Cc1ccc(N=C2NC(=O)/C(=C/C=C/c3ccco3)S2)cc1C` it was 56% (active); in that of `COc1ccc(OC)c(-c2csc(NC(=O)C3=NNC(=O)CC3)n2)c1`, 11.3% (inactive); in that of `CN(C(=O)C1CCN(c2ncnc3c2nc2n3CCCCC2)CC1)C1CCCCC1`, -5% (inactive). In the case of `Cc1[nH]c2ccccc2c1-c1ccc(Cl)nn1` it was 4.1% (inactive). Consider `CN(C)c1ccc(N/C=C/C(=O)C(F)(F)F)cc1`, for which the inhibition was 7.4% (inactive). In the case of `Cc1nc(C(=O)N2CCCC(C(=O)c3ccc(Cl)cc3)C2)cs1` (configuration not stated) it was 0.3% (inactive). Regarding `COc1ccc(N(Cc2ccc(N(C)C)cc2)C(=O)c2ccc(S(C)(=O)=O)cc2)cc1`, the inhibition was 3.6% (inactive). In the case of `CCc1nc2nc(C)c(NS(=O)(=O)c3ccc4c(c3)CCCC4)c(=O)n2[nH]1` it was 8.4% (inactive); in that of `CCN(CC)S(=O)(=O)c1cc(C(=O)Nc2ccccn2)ccc1C`, 0.4% (inactive). On to `N#CC(C(N)=O)=C1CCC2(CC1)OCCCCO2`, for which the inhibition is -8.3% (inactive). Turning to `COCC1CCN(C(=O)C2CCC(=O)N(CC3CCCCC3)C2)CC1` (configuration not stated), the inhibition was 4.4% (inactive). On to `CC(NC(=O)c1ccccc1C(=O)O)c1ccc(-n2ccnc2)cc1` (configuration not stated), for which the inhibition was 0.1% (inactive).

As for `O=C(CCCN1C(=O)/C(=C/c2cccs2)SC1=S)Nc1ccc(O)cc1`, the inhibition is 10.9% (inactive). In the case of `CS(=O)(=O)N(CC(=O)NC1CCCC1)Cc1ccc(F)cc1` it was 3.3% (inactive); in that of `CCOc1ccc(NC(=O)COC(=O)C2CCC(=O)N2)c([N+](=O)[O-])c1` (configuration not stated), 1% (inactive).

`O=C(CNS(=O)(=O)c1ccccc1)N1CCN(C(=O)c2ccco2)CC1`: the inhibition was 2.1% (inactive).

On to `Cc1nc2sccn2c(=O)c1S(=O)(=O)NCCc1ccccc1`, for which the inhibition was -1.1% (inactive). On to `Brc1cnc2ccccc2c1N1CCCCC1`, for which the inhibition is -0.5% (inactive).

`CN(C)N(C)C(=O)C(O)(c1ccccc1)c1ccccc1`: the inhibition is 2.1% (inactive). In the case of `O=C(Nc1nc(-c2ccco2)c(-c2ccco2)s1)c1ccco1` it was 64.2% (active). In the case of `CN(/C(=N/S(=O)(=O)c1cccs1)c1ccccc1)c1ccc(O)cc1`, the inhibition was -15.8% (inactive). In the case of `CCN(CC)C(=O)CS(=O)CC(=O)Nc1cc(OCCOC)c(Cl)cc1Cl` (configuration not stated) it was -1.1% (inactive); in that of `CSCCC1NC2(C(=O)Nc3ccc(Cl)cc32)[C@@H]2C(=O)N(C3CCCC3)C(=O)[C@H]12` (some centres not stated), 3.1% (inactive). In the case of `O=C1/C(=C\c2ccccc2Cl)SC(=S)N1CCC(=O)N1CCCc2ccccc21` it was 23.1% (inactive). On to `O=C1C=C(c2cc(C(F)(F)F)cc(C(F)(F)F)c2)C[C@@H](c2ccc3c(c2)OCO3)C1`, for which the inhibition is 13.5% (inactive). `OCC[C@H]1C[C@@H](O)[C@H](O)[C@@]2(OCCc3ccccc32)O1`: the inhibition was 8.9% (inactive). In the case of `Cc1ccc(S(=O)(=O)NCC(=O)NNC(=O)c2ccc(Br)cc2)cc1C` it was 28.4% (inactive); in that of `CCc1ccc(CN(C)Cc2nc(Cc3ccccc3)no2)nc1`, -1.4% (inactive); in that of `CCC(C)(C(=O)NC1CCCCC1)N(C)C(=O)c1ccc2c(c1)OCO2` (configuration not stated), 2.8% (inactive). In the case of `CCOc1ccc2[nH]c(C(=O)N/N=C/c3cccc(OC)c3OC)cc2c1` it was 10.1% (inactive).

Consider `COc1cc(/C=N\Nc2nc(-c3cccs3)c(NC(C)=O)s2)ccc1O`, for which the inhibition was 41% (active). For `Cc1ccccc1NC(=O)C1CCCN(C(=O)NCc2ccccc2)C1` (configuration not stated), the inhibition is -10.1% (inactive). For `CCOC(=O)c1c(C)[nH]c(C)c1C(=O)CSc1nc(N)cc(N)n1`, the inhibition was 2% (inactive). In the case of `Cc1ccc(-c2nnn(CC(=O)N(CCO)C(C(=O)NC(C)(C)C)c3ccncc3)n2)cc1` (configuration not stated) it was -1.3% (inactive).

`CCc1ccc(N(CC)c2ncnc3nc[nH]c23)cc1`: the inhibition was 7.5% (inactive). `Cc1cc(NC(=O)/C=C/C(=O)N(CC(=O)NC2CCCC2)c2ccc(F)cc2)no1`: the inhibition was 5.2% (inactive). With `CC(=O)N1CC[n+]2c(-c3ccc([N+](=O)[O-])cc3)csc21`, the inhibition was 7.9% (inactive). In the case of `Cc1cc(-c2ccc(S(=O)(=O)N3CCc4ccccc4C3)s2)on1`, the inhibition is 4.5% (inactive). In the case of `O=C(Nc1cccc2ccccc12)c1onc2c1CCCC2` it was 3% (inactive); in that of `COc1ccccc1C1C(C(N)=O)=C(C)Nc2nc(CCCO)nn21` (configuration not stated), -1.6% (inactive); in that of `CCCCNc1ccc(C(=O)Nc2cccc(C)n2)cc1[N+](=O)[O-]`, 15.5% (inactive).

Turning to `Cc1occc1-c1nnc(SCC(=O)NC2CCCCC2)o1`, the inhibition is -1.8% (inactive).

Regarding `Brc1cnc(N2CCCC2)nc1N1CCCCC1`, the inhibition is 1.2% (inactive). In the case of `CCOC(=O)C(NS(=O)(=O)c1ccc(C)cc1)(C(F)(F)F)P(=O)(OCC(C)C)OCC(C)C` (configuration not stated), the inhibition is 2.8% (inactive). Consider `CCNC(=O)N1CCN(S(=O)(=O)c2ccc3c(c2)OCCCO3)CC1`, for which the inhibition was -17.6% (inactive).

As for `CCN(c1ccccc1)S(=O)(=O)c1ccc(N)cc1`, the inhibition is -11.2% (inactive).

Regarding `CN1C(=O)/C(=C/c2ccco2)SC1=Nc1cccc(C(=O)O)c1`, the inhibition is 9.6% (inactive).

In the case of `Cc1cccc(OCC(O)Cn2c(N3CCCCC3)nc3c2c(=O)[nH]c(=O)n3C)c1` (configuration not stated), the inhibition is -1.1% (inactive).

With `O=C(NCCOc1cccnc1)c1ccc(OC2CCN(Cc3ccccn3)CC2)cc1`, the inhibition is 4.2% (inactive).

Regarding `OCC(O)CN(c1ccccc1)c1ccccc1` (configuration not stated), the inhibition is 0.3% (inactive). Take `CC(=O)N1c2ccc(S(=O)(=O)N3CCC(C(=O)NC4CCCC(C)C4C)CC3)cc2CC1C` (configuration not stated): the inhibition was -23.1% (inactive). In the case of `COc1cc(/C=C/C(=O)O)cc(S(=O)(=O)Nc2ccccc2C(=O)NCCc2ccccc2)c1OC` it was -5.2% (inactive); in that of `O=C(CS(=O)(=O)c1ccccc1)Nc1ccc(S(=O)(=O)Nc2ccccn2)cc1`, 6.7% (inactive). In the case of `O=C(O)C1OC(C(=O)O)C2C1C(F)(F)C2(F)F` (configuration not stated) it was -3.4% (inactive); in that of `CCC(=O)Nc1c(S(=O)(=O)c2ccccc2)c2nc3ccccc3nc2n1Cc1ccccc1`, 2.7% (inactive); in that of `Clc1cccc(Cl)c1OCCOCCNCc1ccccc1`, -0.1% (inactive). For the compound `NC(=O)C1CCCN(CC(=O)N2CCN(c3ccccc3)CC2)C1` (configuration not stated), the inhibition is 15% (inactive).

`CCCC(=O)Nc1ccc(C(=O)N/N=C/c2ccc[nH]2)cc1`: the inhibition is 40.9% (active). In the case of `CCOc1ccc2nc(Cl)c(C3CC(c4ccccc4)=NN3C(=O)c3cccs3)cc2c1` (configuration not stated) it was 13.7% (inactive). Turning to `Cc1nnc(SCC(=O)Nc2ncc3c(n2)CC(C)(C)CC3=O)s1`, the inhibition was 8.5% (inactive). In the case of `Cc1c(NC(=O)C(=O)N/N=C/c2cccs2)c(=O)n(-c2ccccc2)n1C` it was 5.7% (inactive); in that of `O=C(CCC(=O)OCc1cccc(C(=O)Oc2ccccc2)c1)Nc1cccc2ccccc12`, 3.6% (inactive); in that of `CNS(=O)(=O)c1ccc(C(=O)NCC(=O)NCCc2ccc3c(c2)OCCO3)cc1`, -6.6% (inactive). In the case of `CC[C@]1(O)C[C@@H]2CN(CCc3c([nH]c4ccccc34)[C@@](C(=O)OC)(c3cc4c(cc3OC)N(C)[C@H]3[C@@](O)(C(=O)OC)[C@H](OC(C)=O)[C@]5(CC)C=CCN6CC[C@]43[C@@H]65)C2)C1` it was -16.7% (inactive); in that of `COc1cccc(/C=N\NC(=O)C2=NNC(=O)C2C)c1O` (configuration not stated), 61.4% (active); in that of `NC(=O)NC(=O)CSc1nc2cc([N+](=O)[O-])ccc2n1-c1cccc(C(F)(F)F)c1`, 14.7% (inactive).

Turning to `COc1cccc(CCNC(=O)c2cccc(NC(=O)C3=C(C)OCCS3)c2)c1`, the inhibition was -9.8% (inactive). In the case of `Nc1ccccc1Sc1cc(Cl)nnc1Cl`, the inhibition was 2.3% (inactive). In the case of `CCCC(=O)Nc1ccc(C(=O)NCCCn2ccnc2)cc1` it was -4.6% (inactive); in that of `COc1ccc(OC)c(-n2c(-c3ccn[nH]3)n[nH]c2=S)c1`, -6.5% (inactive); in that of `CCCCCCCCCOC1OC(CO)C(O)C(O)C1NC(C)=O` (configuration not stated), 3.6% (inactive). In the case of `CC(=O)c1c(C)n([O-])c2ccccc2[n+]1=O` it was 0.9% (inactive). Turning to `CCOc1ccc(N2C(=O)CN(c3cccc4ccccc34)C2=S)cc1`, the inhibition is -14.2% (inactive). In the case of `Nc1ccc(-n2nncc2-c2ccco2)cc1` it was -3.6% (inactive); in that of `CC(=O)Nc1c2c(nn1-c1cccc(C)c1)CSC2`, 9.8% (inactive); in that of `O=S(=O)(c1ccc(NC(=S)NN=C(C2CC2)C2CC2)cc1)N1CCOCC1`, 37.7% (inactive). For the compound `C=CCn1c(SCc2nnc(-c3ccccc3)o2)nnc1C(O)c1ccccc1` (configuration not stated), the inhibition was -0.4% (inactive). In the case of `CNC(=O)NCCN1CCCC1=O` it was -13.9% (inactive); in that of `Clc1ccccc1CSc1nnc(-c2ccco2)c(-c2ccco2)n1`, 60.4% (active); in that of `CC(=O)Nc1ccc(NS(=O)(=O)c2ccc3c(c2)NC(=O)CC(=O)N3)cc1`, 1.9% (inactive). In the case of `O=[N+]([O-])c1ccc(N2CCNCC2)cc1NCc1cccnc1` it was 3% (inactive); in that of `CN(c1ccccc1)S(=O)(=O)c1ccc2[nH]c(=O)[nH]c2c1`, 6.6% (inactive); in that of `C[C@H](NC(=O)[C@@H]1Cc2ccccc2CN1C(=O)OC(C)(C)C)C(=O)NC1CCCC1`, -2.7% (inactive). In the case of `Cc1ccc2c(c1)NC(=O)[C@@]1(C)[C@@H](c3ccccc3)[C@H]3COc4ccc(Cl)cc4[C@@H]3N1C2=O`, the inhibition is -2.6% (inactive). In the case of `C=CC1C(OC2OC(CO)C(O)C(O)C2O)OC=C(C(=O)OC)C1CC1CC(=O)CC(CC(=O)CCc2ccc(O)cc2)O1` (configuration not stated) it was 6.5% (inactive); in that of `COC(=O)CN(c1nc(C)c(Cl)c(OC)n1)S(=O)(=O)c1ccc(C)cc1`, 0.2% (inactive); in that of `COC(=O)c1cc(NC(=O)c2nn(C)c(=O)c3ccccc23)cc(C(=O)OC)c1`, -11.6% (inactive). Consider `COc1cccc(N(C(=O)CNC(=O)c2ccco2)C(C(=O)NC2CCCCC2)c2cccnc2)c1` (configuration not stated), for which the inhibition was -11.8% (inactive). In the case of `Cc1ccc(OCc2nnc(NC(=O)OCC(C)C)s2)cc1` it was 0.4% (inactive). For the compound `COc1ccccc1-n1cn[nH]c1=S`, the inhibition was 1.9% (inactive). In the case of `O=[N+]([O-])/C(N=Nc1ccccc1)=N\Nc1ccccc1` it was -0.1% (inactive). With `COCc1cc(C)nc(Nc2cc(C)ccc2C)c1C#N`, the inhibition was -3.2% (inactive). In the case of `Cc1ccccc1OCC(=O)N(Cc1cccc(F)c1)C1CCS(=O)(=O)C1` (configuration not stated) it was -3.3% (inactive). In the case of `COc1ccc(NC(=O)C2CCC(CNc3c(N4CCCCC4)c(=O)c3=O)CC2)c(OC)c1` (configuration not stated) it was -14.9% (inactive); in that of `Cc1cccc(N)c1SC1CCCCC1O` (configuration not stated), 2.7% (inactive).

What is called inhibition is the drop in the measured response relative to a control, in per cent.
